Experimental data: PubChem BioAssay (Tox21)
Inconclusive results are not listed. Unmarked numbers belong to inactive results. Calls come from the whole dose curve; as a rule, active = well fitted cell-killing curve with a large enough effect in the repeat runs; inconclusive = weak or mixed curves; inactive = flat fitted curve, though single readings scatter.

Assay: qHTS RealTime-Glo MT Cell Viability Assay in HepG2 cells - 16 hour (AID 1224885); note: nearly all actives have a fitted effect of over 50% in size
Settings: RealTime-Glo luminescence; series mostly up to 76.8 µM; activity change, negative = cytotoxic: at the top concentration
Summary of the method: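 HepG2 cells (600/well) were dispensed with RealTime-Glo reagents, incubated 5 h at 37 °C, then treated with compounds in DMSO for up to 40 h. Nonlytic NanoLuc luminescence reflecting viable cells was read at each stated time point.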
% is set by controls: 0 for no effect and ±100 for the full control effect.

SMILES	activity change, negative = cytotoxic
CCOc1ncc(F)c(=O)[nH]1	4.28% [at 35.3 µM]
CC(O)Cn1cnc2c1c(=O)n(C)c(=O)n2C (stereo not drawn)	3.25% [at 35.3 µM]
CCCCCCCC/C=C/C(=O)O	6.94% [at 35.3 µM]
CCN(CC)CCOc1ccccc1C(=O)CCc1ccccc1	-7.22% [at 35.3 µM]
Nc1ccn([C@H]2CS[C@@H](CO)O2)c(=O)n1	1.27%
O=C(O)CCCc1c[nH]c2ccccc12	4.8%
CNc1c2c(nn1C)CCCC2	1.36% [at 35.3 µM]
CCNc1nc(N)nc(Cl)n1	3.14%
CCCOC(=O)c1c(Cl)c(Cl)c(Cl)c(Cl)c1C(=O)OCCC	-4.81%
CN=C(N)NC(=O)Nc1c(C)cccc1C	2.39% [at 35.3 µM]
O=S(=O)(O)CO	1.98%
CC(=O)OC(C)C[N+](C)(C)C (stereo not drawn)	-0.543% [at 35.3 µM]
CCC(CO)(CO)CO	-0.0178%
CSSc1ccoc1C	3.91%
O=CNNC=O	0.972%
CC(C)N=C=NC(C)C	-2.31%
CC(=O)N[C@@H](Cc1ccc(O)cc1)C(=O)O	-7.23% [at 35.3 µM]
CC(=O)Oc1cccc(O)c1	-0.815% [at 35.3 µM]
CC(C)(C(=O)c1cccnc1)c1cccnc1	0.0864% [at 35.3 µM]

SMILES	activity change, negative = cytotoxic
C=CC(=O)NC(C)C	1.72%
COc1cc(OC)c2ccc(=O)oc2c1	-11.6%
CC(C)C1CCC(C(=O)N[C@H](Cc2ccccc2)C(=O)O)CC1 (stereo partly drawn)	5.96% [at 35.3 µM]
CC(C)(O)CCc1ccccc1	3.85%
Nc1nc(-c2ccc([N+](=O)[O-])cc2)cs1	-1.54%
Cc1cc(CCC(=O)OCCOCCOCCOC(=O)CCc2cc(C)c(O)c(C(C)(C)C)c2)cc(C(C)(C)C)c1O	-16.2%
O=C(O)CCS	0.102%
COc1ccc2nc(S(=O)Cc3ncc(C)c(OC)c3C)[nH]c2c1 (stereo not drawn)	-9.32% [at 35.3 µM]
C[C@H](CS)C(=O)N1CCC[C@H]1C(=O)O	5.1% [at 35.3 µM]
Cc1ccc(Cl)cc1N	0.323%
CN1C(CSCC(F)(F)F)Nc2cc(Cl)c(S(N)(=O)=O)cc2S1(=O)=O (stereo not drawn)	-4.4% [at 35.3 µM]
Cc1cc([N+](=O)[O-])ccc1N	-0.655%
CC[C@H]1OC(=O)[C@H](C)[C@@H](O[C@H]2C[C@@](C)(OC)[C@@H](O)[C@H](C)O2)[C@H](C)[C@@H](O[C@@H]2O[C@H](C)C[C@H](N(C)C)[C@H]2O)[C@](C)(O)C[C@@H](C)CN(C)[C@H](C)[C@@H](O)[C@]1(C)O	0.0133% [at 35.3 µM]
CCCCCCCCCCCCCOC(=O)CCSCCC(=O)OCCCCCCCCCCCCC	-6.5% [at 15.8 µM]
CC(=O)NNC(C)=O	0.547%
CC[C@H]1OC(=O)[C@H](C)[C@@H](O[C@H]2C[C@@](C)(OC)[C@@H](O)[C@H](C)O2)[C@H](C)[C@@H](O[C@@H]2O[C@H](C)C[C@H](N(C)C)[C@H]2O)[C@](C)(O)C[C@@H](C)/C(=N\OCOCCOC)[C@H](C)[C@@H](O)[C@]1(C)O	0.0134% [at 35.3 µM]
CNC1CCCN(c2c(F)cc3c(=O)c(C(=O)O)cn(C4CC4)c3c2OC)C1 (stereo not drawn)	-0.231% [at 35.3 µM]
Cc1ccc(NC(=O)N(C)C)cc1NC(=O)N(C)C	-2.34%
CC[C@@H](CO)NCCN[C@@H](CC)CO	0.496% [at 35.3 µM]
